Assay results from PubChem BioAssay.
Where “and” joins values, the source holds several entries; their conditions need not be identical. Identical values can stand only once.

What was measured:
[1] = tested on: Botulinum neurotoxin type F light chain protease (Clostridium botulinum); experiment: Botulinum neurotoxin type F light chain protease inhibition, multiplex microsphere flow cytometry, validation set (AID 588459); settings: multiplex microsphere protease substrate cleavage assay, at 10 µM, active compounds read high
[2] = biological target: Botulinum neurotoxin type A (Clostridium botulinum) (UniProt P0DPI0); experiment: BoNT/A light chain protease inhibitors, biochemical, multiplex microsphere flow cytometry, validation set (AID 588460); settings: at 10 µM, active compounds read high
[3] = biological target: Lethal factor (Bacillus anthracis) (UniProt P15917); experiment: Lethal factor protease inhibitors, Bacillus anthracis, multiplex microsphere cleavage assay, validation set (AID 588461); settings: flow cytometry, at 10 µM, active compounds read high

Measured: inhibition

COc1cc(CNCCc2ccccc2F)ccc1OCC(=O)N1CCCCC1
inactive: [1] 5.4% | [2] -0.1% | [3] 1%

Nc1nc2c(nc(SCc3ccccc3Br)n2C2OC(CO)C(O)C2O)c(=O)[nH]1 (centres undefined)
inactive: [1] -2.6% | [2] -1.9% | [3] -1.1%

CC1(C)[C@@H](O)CC[C@]2(C)[C@H]3C(=O)C=C4[C@@H]5C[C@@](C)(C(=O)O)CC[C@]5(C)CC[C@@]4(C)[C@]3(C)CC[C@@H]12
inactive: [1] 4.4% | [2] -1.5% | [3] -0.5%

NS(=O)(=O)c1cc2c(cc1Cl)NC(C(Cl)Cl)NS2(=O)=O (centres undefined)
inactive: [1] -0.3% | [2] 0.1% | [3] -3%

O=C(O)CCC(=O)c1ccc(-c2ccccc2)cc1
inactive: [1] -4.5% | [2] -1.1% | [3] 2.1%

Cc1cccc(C2=N/C(=C\c3cccnc3)C(=O)O2)c1
inactive: [1] -1.1% | [2] 1.9% | [3] 3.7%

COc1ccc(CN2CCCC(C(=O)c3ccc(Cl)cc3)C2)cc1Cn1cccn1 (centres undefined)
inactive: [1] 1.9% | [2] -0.6% | [3] 3.9%

Cc1ccc2[nH]c3c(c2c1)CCNC3=O
inactive: [1] -0.6% | [2] -0.5% | [3] -6.6%

COc1ccc(C(=O)/C=C/c2cc(C(=O)O)cc3c2OCOC3)c(O)c1
inactive: [1] 1.3% | [2] -0.8% | [3] 4.4%

CC(=O)Oc1ccc(C2OC(=O)c3ccccc3N2C(C)=O)cc1 (centres undefined)
inactive: [1] 2% | [2] 0.3% | [3] 3.3%

O=c1oc2c(CN3CCCCC3)c(O)ccc2c2c1CCCCC2
inactive: [1] 4.3% | [2] 0.5% | [3] 1.1%

COc1cc2oc(-c3ccc(O)cc3)cc(=O)c2c(OC)c1O
inactive: [1] -1.9% | [2] -0.3% | [3] -2.3%

O=C(Nc1cccc(-c2nc3ncccc3o2)c1)c1ccccc1
inactive: [1] 2.8% | [2] -0.9% | [3] -1.6%

CC1CC(OC(=O)C(O)c2ccccc2)CC(C)(C)N1C (centres undefined)
inactive: [1] -2.4% | [2] -1.7% | [3] -6.1%

O=C(CCc1ccccc1)Nc1ccccc1C(F)(F)F
inactive: [1] 0.7% | [2] -0.1% | [3] 0.5%

CC(=O)OCC1OC(n2ccc(=O)[nH]c2=O)C(O)C1O (centres undefined)
inactive: [1] -0.4% | [2] 0.5% | [3] -5.3%

CCCCCC(O)c1cccc(OCc2ccc3ccccc3n2)c1 (centres undefined)
inactive: [1] 0.9% | [2] 0.6% | [3] -0.8%

CC(C)C12CN3CC(C(C)C)(CN(C1)C31C(=O)Nc3ccccc31)C2=O (centres undefined)
inactive: [1] 0.1% | [2] 0.7% | [3] 9%

N=c1c[n+](N2CCOCC2)[n-]o1
inactive: [1] -6.3% | [2] 0.1% | [3] 0.2%

CC(C)[N+](C)(CCOC(=O)C1c2ccccc2Oc2ccccc21)C(C)C
inactive: [1] -0.1% | [2] 0.5% | [3] 4%

COc1cc(C2Nc3ccccc3NC3=C2C(=O)CC(c2ccc(OC)c(OC)c2)C3)ccc1O (centres undefined)
inactive: [1] -5.5% | [2] -0.9% | [3] 0%

COc1ccc(-c2cc(=O)oc3cc(OC(C)C(=O)O)ccc23)cc1 (centres undefined)
inactive: [1] 0.9% | [2] 2% | [3] 9.7%

Cc1nc(C2CC(=O)OC23CCCCC3)cs1 (centres undefined)
inactive: [1] 0.3% | [2] -0.7% | [3] -10.4%

COc1ccc(C(=O)c2oc3ccc(Br)cc3c2NC(C)=O)cc1
inactive: [1] 0.3% | [2] -1.1% | [3] -3.6%

Cn1nc(-c2ccc(Cl)cc2)nc2c(=O)n(C)c(=O)nc1-2
inactive: [1] -0.5% | [2] 2% | [3] 3.7%

CO/N=C(\C(=O)N[C@@H]1C(=O)N2C(C(=O)O)=C(COC(C)=O)CS[C@H]12)c1csc(N)n1 (stereo in doubt)
inactive: [1] 2.7% | [2] -1.1% | [3] -5.4%

Cc1cc(Cl)cc2c1NC(=O)[C@]21[C@@H]2C(=O)N(Cc3ccccc3)C(=O)[C@@H]2[C@@H]2CCCN21
inactive: [1] 2.1% | [2] 1.7% | [3] 2.3%

CC1(C)S[C@@H]2[C@H](NC(=O)[C@H](N)c3ccccc3)C(=O)N2[C@H]1C(=O)O
inactive: [1] 2.6% and -3.6% | [2] 2.2% and -0.7% | [3] 5% and -3%
